Laboratory results reported in the supplement of paper PMC11383364.
± gives the standard deviation of the averaged measurements.

tested on: SUM149; experiment: percent difference in area under dose-response curve of relative cell number, RPMI vs HPLM; higher = drug relatively more effective in HPLM than RPMI (negative = less effective in HPLM); details: treatment time: 72 h; dose range: 10-point, 1 nM to 20 µM; media compared: RPMI vs HPLM

Row | Structure (SMILES) | percent difference in area under dose-response curve [%]
1 | Cc1nc2c(-c3cnc(N)nc3)nc(N3CCOCC3)nc2n1C(C)C | -7.54
2 | CNCc1ccc(-c2[nH]c3cc(F)cc4c3c2CCNC4=O)cc1 [Rucaparib] | -14.3
3 | Cc1ccccc1C(C(=O)NC1CCCC1)N(C(=O)Cn1cnc2ccccc21)c1cccc(F)c1 (centres undefined) | -1.67
4 | CC[n+]1c(-c2ccccc2)c2cc(N)ccc2c2ccc(N)cc21 [Ethidium_Bromide] | -18.5
5 | CN1CCN(c2cccc(Nc3nc4c(-c5ccc(S(C)(=O)=O)cc5)cccn4n3)c2)CC1 | -13.7
6 | CC[C@@]1(O)C(=O)OCc2c1cc1n(c2=O)Cc2cc3c(CN(C)C)c(O)ccc3nc2-1 [Topotecan_HCl] | -48.7
7 | Oc1ccc(/C=C/c2cc(O)cc(O)c2)cc1 [Resveratrol] | -1.11
8 | Cc1cnc(-c2ccccc2C(C)C)nc1NCc1ccc(-n2ccnn2)cc1 | -3.5
9 | Cn1cnc2c(F)c(Nc3ccc(Br)cc3Cl)c(C(=O)NOCCO)cc21 | -3.35
10 | C=CC(=O)N1CCC[C@@H](n2nc(-c3ccc(Oc4ccccc4)cc3)c3c(N)ncnc32)C1 | 7.26
11 | CCCCCCCCCCCCC/C=C/[C@@H](O)[C@H](CO)N(C)C [N_N_Dimethylsphingosine] | 6.06
12 | CCOc1cc(N2CCC(O)CC2)ccc1Nc1ncc2c(n1)N(C)c1ccccc1C(=O)N2C | -8.79
13 | CN1CCN(CCOc2cc(OC3CCOCC3)c3c(Nc4c(Cl)ccc5c4OCO5)ncnc3c2)CC1 [Saracatinib] | 14.3
14 | S=c1[nH]cnc2nc[nH]c12 [Mercaptopurine] | -43.4
15 | COCC[n+]1c2c(n(Cc3cnccn3)c1C)C(=O)c1ccccc1C2=O | 15.7
16 | Nc1nc(Cl)nc2c1ncn2[C@@H]1O[C@H](CO)[C@@H](O)[C@@H]1F [Clofarabine] | -18.6
17 | Cc1cccc(Nc2nc(-c3ccncc3)cs2)c1 | -3.22

Row | Structure (SMILES) | percent difference in area under dose-response curve [%]
18 | CN[C@H]1CN(c2ccc3c(=O)c(C(=O)O)cn(-c4nccs4)c3n2)C[C@@H]1OC [Voreloxin] | -18
19 | CNCCC(Oc1ccc(C(F)(F)F)cc1)c1ccccc1 (centres undefined) [Fluoxetine] | 0.518
20 | Cc1cc(Nc2cc(N3CCN(C)CC3)nc(/C=C/c3ccccc3)n2)n[nH]1 | -2.84
21 | Nc1nc(=S)c2[nH]cnc2[nH]1 [6_Thioguanine] | -37.9
22 | COc1cc2/c(=N/c3ccc(Br)cc3F)nc[nH]c2cc1OCC1CCN(C)CC1 [Vandetanib] | -3.62
23 | O=C(O)c1ccc(-c2c[nH]c3ncc(-c4ccccc4)cc23)cc1C1CCCC1 | -9.42
24 | Nc1ccn([C@@H]2O[C@H](CO)[C@@H](O)C2(F)F)c(=O)n1 [Gemcitabine] | -24.6 ± 5.4
25 | COc1cc2nccc(Oc3ccc(NC(=O)C4(C(=O)Nc5ccc(F)cc5)CC4)cc3)c2cc1OC [Cabozantinib_malate] | 13.2
26 | Nc1cc(C(F)(F)F)c(-c2cc(N3CCOCC3)nc(N3CCOCC3)n2)cn1 | -2.14
27 | CN(C)CCCn1cc(C2=C(c3c[nH]c4ccccc34)C(=O)NC2=O)c2ccccc21 | 0.14
28 | Cc1ccc(F)c(NC(=O)Nc2ccc(-c3cccc4[nH]nc(N)c34)cc2)c1 [Linifanib] | 0.938
29 | O=c1cc(N2CCOCC2)oc2c(-c3cccc4c3sc3ccccc34)cccc12 | -2.53
30 | Cn1cc(CNCC2CCN(c3ncc(C(=O)NO)cn3)CC2)c2ccccc21 | -19.7
31 | CCCCCCCC/C=C\CCCCCCCC(=O)NCCO [Oleylethanolamide] | 2.18
32 | c1ccc(Cn2c(-c3ccc(OC[C@H](C4CCNCC4)n4c(-c5ccccc5)nc5ccccc54)cc3)nc3ccccc32)cc1 [Deltarasin] | -7.63
33 | COc1ccc(-c2ccc3c(N4CCOC[C@@H]4C)nc(N4CCOC[C@@H]4C)nc3n2)cc1CO | -2.88
34 | CCOC(=O)[C@@H](N)CCC(=O)N[C@@H](CSCc1ccccc1)C(=O)N[C@@H](C(=O)OCC)c1ccccc1 [Telintra] | 2.03
